Screens as filed in PubChem.
NR5A2 inv ag = NR5A2 inverse agonism in reporter assay; O00482; HEK293T StAR-luciferase reporter, LRH-1 transfected, 24 h; inhibition, % at 3.6 µM; 360,000 compounds, 0.13% hits; AID 602396;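 active means inhibition above the mean inhibition of all tested compounds plus 3 SD, cut at about 73% in these data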
SRC3 inh = human NCOA3 inhibition; Q9Y6Q9; HEK293 GAL4-SRC3 luciferase reporter, luminescence; inhibition, % at 3.6 µM; 360,000 compounds, 0.17% hits;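 active means inhibition above a per-campaign cutoff, the mean of all compounds plus 3 SD, cut at about 60% in these data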;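 further: higher means less SRC3-driven luciferase light from the GAL4 reporter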
Gli-Sufu antag = Gli-Sufu pathway antagonism; Sufu-KO-LIGHT fibroblasts, Gli luciferase reporter luminescence; inhibition, % at 5 µM; 340,000 compounds, 0.74% hits;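 active means inhibition above about 55%, limit read from the data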
NR2F2 inh = blocks human COUP-TFII nuclear receptor | inhibition, % at 8.6 µM | HEK293T NGFI-A luciferase reporter, luminescence | 370,000 compounds, 0.7% hits;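 active means inhibition above a per-plate cutoff, mean inhibition of test wells between control levels plus 3 SD, cut at about 38% in these data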;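 further: cells cotransfected with COUP-TFII expression vector driving the NGFI-A reporter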
SRC1 inh = inhibitors of human steroid receptor coactivator 1 (SRC1) | Q15788 | HEK293 GAL4-SRC1 luciferase reporter, luminescence | inhibition, % at 3.6 µM | 360,000 compounds, 0.12% hits | AID 588354;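 active means inhibition above the campaign mean plus 3 SD, with each screening campaign given its own cutoff, cut at about 60% in these data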
NCOA2 inhibitor = human SRC2 (NCOA2) inhibition. Q15596. inhibition, % at 9 µM. 370,000 compounds, 0.17% hits. HEK293 GAL4-SRC2 luciferase reporter, luminescence;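 active means inhibition above the mean inhibition of all tested compounds plus 3 SD, set per campaign, cut at about 52% in these data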
VP16 Luc counter = counter-screen for COUP-TFII antagonists: inhibitors of VP16 | shares compounds with NR2F2 inh | HEK293 Gal4-VP16 luciferase reporter, luminescence | inhibition, % at 8.5 µM | 2,500 compounds, 25% hits | AID 687007; in the data active means inhibition above about 13%
COUP-TFII conf = COUP-TFII (NR2F2) inhibition, confirmation assay. shares compounds with NR2F2 inh. HEK293 NGFI-A luciferase reporter, luminescence. inhibition, % at 8.5 µM. 2,500 compounds, 45% hits. AID 687008;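 active means mean inhibition over three repeats above a set limit taken from the earlier primary screen, cut at about 38% in these data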
Large screens that a line does not name were inactive (follow-up assays come after a bar, where shown). Only some compounds are listed: those with a hit (about 1.3% of all), similar ones and a draw of the others.

COc1ccc(CC(=O)Nc2cc(S(=O)(=O)N3CCCCC3)ccc2C)cc1OC	NR2F2 inh 60 | VP16 Luc counter inactive | COUP-TFII conf 48
COC(=O)[C@]12C[C@H](CC(=O)N3CCSCC3)C(=O)N(CCc3ccc(OC)c(OC)c3)C1=C[C@H](C(C)(C)C)O[C@@H]2C	none (no result: NR5A2 inv ag, SRC3 inh, Gli-Sufu antag, SRC1 inh)
C=CCN(CC#Cc1ccccc1)CC=C	none (no result: NR5A2 inv ag, SRC3 inh, Gli-Sufu antag, SRC1 inh)
CC(C)(C)C(=O)Nc1ccc(-c2cc3cc(Cl)ccc3o2)cc1	NR2F2 inh 53 | VP16 Luc counter inactive | COUP-TFII conf inactive
CC[C@H](C)Cc1cn([C@@H](CCCN=C(NC(=O)OC(C)(C)C)NC(=O)OC(C)(C)C)C(=O)NCCCCCCCCCCC(=O)N2CCN(C(=O)OC(C)(C)C)CC2)nn1	none (no result: NR2F2 inh, NCOA2 inhibitor)
Cc1[nH]c2ccccc2c1/C=N/Nc1nncn1N	NR2F2 inh 92 | VP16 Luc counter inactive | COUP-TFII conf inactive
COc1ccc(CCNC(=O)C(C)n2nc(C)c3c(C)n(-c4ccc(C)cc4)nc3c2=O)c(OC)c1 (stereo not drawn)	NR2F2 inh 61 | VP16 Luc counter inactive | COUP-TFII conf 62
O=C(CCCN1C(=O)/C(=C/c2ccccc2Cl)SC1=S)NCCCN1CCOCC1	NR2F2 inh 63, NCOA2 inhibitor 79 | VP16 Luc counter inactive | COUP-TFII conf inactive
Cc1c(C)n(Cc2ccccc2)c2ncnc(Cl)c12	NR2F2 inh 45 | VP16 Luc counter inactive | COUP-TFII conf 42
COc1ccc(NS(=O)(=O)c2cccc(C(=O)NN=Cc3ccc(OC)cc3OC)c2)cc1	NR2F2 inh 38 | VP16 Luc counter inactive | COUP-TFII conf inactive
Cn1c(=O)c2[nH]c(SCC(=O)NCCc3cccc(F)c3)nc2n(C)c1=O	none (no result: NR5A2 inv ag, SRC3 inh, Gli-Sufu antag, SRC1 inh)
Fc1cccc(Nc2c3c(nc4ccccc24)CCC3)c1	none
Cc1ccc(-n2c(SCC(=O)Nc3ccc4cn[nH]c4c3)nnc2-c2ccccc2)cc1	none (no result: NR5A2 inv ag, SRC3 inh, Gli-Sufu antag, SRC1 inh)
CC(=O)c1c(C)[nH]c(C(=O)OCc2ccc([N+](=O)[O-])cc2)c1C	none
CN(CCCS(=O)(=O)[O-])c1ccc(/C=C/c2ccc3ccccc3[n+]2C)cc1	none
CN(C)c1ccc(-c2nc3ncc(Cl)cc3[nH]2)cc1	none (no result: NR5A2 inv ag, SRC3 inh, Gli-Sufu antag, SRC1 inh)
CCOC(=O)c1ccccc1NC(=O)C(C)Oc1ccccc1 (stereo not drawn)	none
C[C@H]1O[C@@H](O[C@H]2[C@@H](O)C[C@H](O[C@H]3[C@@H](O)C[C@H](O[C@H]4CC[C@@]5(C)[C@H](CC[C@@H]6[C@@H]5C[C@@H](O)[C@]5(C)[C@@H](C7=CC(=O)OC7)CC[C@]65O)C4)O[C@@H]3C)O[C@@H]2C)C[C@H](O)[C@@H]1O	NR5A2 inv ag 102.1, SRC3 inh 91.2, NR2F2 inh 80.4, SRC1 inh 87.3, NCOA2 inhibitor 61.0 | VP16 Luc counter 48.3 | COUP-TFII conf 76.8
O=C(CN1CCOCC1)Nc1nc(-c2ccc3c(c2)CCN3S(=O)(=O)c2ccccc2)cs1	NR2F2 inh 42 | VP16 Luc counter inactive | COUP-TFII conf inactive
O=C(N/N=C/c1ccc([N+](=O)[O-])s1)c1ccccc1	NR2F2 inh 38 | VP16 Luc counter 31 | COUP-TFII conf inactive
Cc1ccc(C(=O)NC2CCCc3c2cnn3-c2ccc(F)cc2F)cn1 (stereo not drawn)	NR2F2 inh 56 (no result: Gli-Sufu antag) | VP16 Luc counter inactive | COUP-TFII conf 59
COc1ccc(CC(=O)OCC(=O)NC2CCCC(C)C2C)cc1OC (stereo not drawn)	NR2F2 inh 50 | VP16 Luc counter inactive | COUP-TFII conf inactive
Cc1[nH]c(C(=O)N/N=C/c2ccc(C(=O)O)cc2)c(C)c1C(=O)N/N=C/c1ccc(C(=O)O)cc1	none
COC(=O)C/C=C/[C@@H](C)[C@H](NC(=O)OCC(Cl)(Cl)Cl)c1ccc(-c2ccccc2)cc1	none (no result: NR5A2 inv ag, SRC3 inh, Gli-Sufu antag, SRC1 inh)
COc1ccc(CC2CCN(c3ncnc4sccc34)CC2)cc1	NR2F2 inh 68 (no result: NR5A2 inv ag, SRC3 inh, Gli-Sufu antag, SRC1 inh, NCOA2 inhibitor) | VP16 Luc counter inactive | COUP-TFII conf 59
C/C(=N/NC(=O)c1ccccn1)c1ccncc1	none
COc1cc(-c2nnc(-c3ccccc3)o2)cc(OC)c1OC	none
N#CC1=C(N)C(C#N)(C#N)[C@H](c2cccnc2)[C@H]2CN(C(=O)OCc3ccccc3)CC=C12	none
Cc1ccc(-n2nc3c(=O)n(C(C)C(=O)NCCC4=CCCCC4)nc(C)c3c2C)cc1 (stereo not drawn)	NR2F2 inh 71 | VP16 Luc counter inactive | COUP-TFII conf 62
COc1cccc(C(=O)Nn2c(-c3cccs3)nc3ccccc3c2=O)c1OC	none
CCCCOc1ccc(C(=O)Nc2ccncc2)cc1	NR2F2 inh 51 | VP16 Luc counter inactive | COUP-TFII conf inactive
CN1c2ccccc2C(C)(C)[C@]12C=Cc1cc(O)ccc1O2	NR2F2 inh 43 | VP16 Luc counter inactive | COUP-TFII conf inactive
Cc1c(CCC(=O)N[C@@H](CC(C)C)C(=O)O)c(=O)oc2cc3oc4c(c3cc12)CCCC4	NR2F2 inh 45.9 | VP16 Luc counter 21.3 | COUP-TFII conf inactive
CCc1ccc(/C=C2/SC(=S)N(CCC(=O)NCCCN3CCOCC3)C2=O)cc1	none
O=[N+]([O-])c1nn(-c2ccc3c(c2)OCCO3)n(O)c1=Nc1ccccc1	NR5A2 inv ag 94, SRC3 inh 85, NR2F2 inh 91, SRC1 inh 76, NCOA2 inhibitor 84 (no result: Gli-Sufu antag) | VP16 Luc counter inactive | COUP-TFII conf inactive
O=C(N[C@H]1C[C@@H]2O[C@H](CO)CC[C@@H]2O[C@@H]1CCc1ccc(-c2cccnc2)cc1)c1cccc(F)c1	none (no result: NR5A2 inv ag, SRC3 inh, Gli-Sufu antag, SRC1 inh)
COc1ccc(-c2coc3c(C(=O)NCc4ccc(F)c(F)c4)cccc23)c(C)c1	NR2F2 inh 47 (no result: Gli-Sufu antag) | VP16 Luc counter inactive | COUP-TFII conf inactive
CCc1ccc(/C=C2\SC(=S)N(CCC(=O)Nc3cc(C)on3)C2=O)cc1	none
CSCCC(NC(N)=O)C(=O)Nc1cccc(S(=O)(=O)N2CCOCC2)c1 (stereo not drawn)	none
NC(=NCCc1c[nH]c2ccccc12)NC(=O)OCc1ccccc1	none (no result: NR5A2 inv ag, SRC3 inh, Gli-Sufu antag, SRC1 inh)
CCCC1CCC2(CC1)CCC2OC(=S)Nc1ccccc1Cl (stereo not drawn)	none (no result: NR5A2 inv ag, SRC3 inh, Gli-Sufu antag, SRC1 inh, NCOA2 inhibitor)
O=C(CSc1nc2ccccc2o1)Nc1nc2c(s1)CCCC2	NR2F2 inh 52 | VP16 Luc counter inactive | COUP-TFII conf inactive
COc1ccc2c(c1)CN1CN(CC(C)C)S(=O)(=O)CC21 (stereo not drawn)	none (no result: NR5A2 inv ag, SRC3 inh, Gli-Sufu antag, SRC1 inh)
COc1cc(OC)c(OC)cc1CNc1cc(C)ccc1OC	NR2F2 inh 39 | VP16 Luc counter inactive | COUP-TFII conf inactive
COc1ccc(-n2c(COc3ccc(C)cc3)nnc2SCC(=O)c2ccc(-c3ccccc3)cc2)cc1	none (no result: NR5A2 inv ag, SRC3 inh, Gli-Sufu antag, SRC1 inh)
O=C(Nc1cccc(S(=O)(=O)N2CCOCC2)c1)c1ccc2c(=O)n3c(nc2c1)CCCCC3	NR2F2 inh 39 | VP16 Luc counter inactive | COUP-TFII conf inactive
CCc1ccn2cc(-c3cc(-c4ccccc4)no3)nc2c1	Gli-Sufu antag 55.7, NR2F2 inh 87.9, NCOA2 inhibitor 73.7 | VP16 Luc counter 18.3 | COUP-TFII conf 66.6
COc1ccc(S[C@]2(C(=O)N(C)C)CC(=O)N(S(=O)(=O)c3ccc(F)cc3)[C@@H]2c2ccc(OC)cc2)cc1	none (no result: NR5A2 inv ag, SRC3 inh, Gli-Sufu antag, SRC1 inh)
